Experimental data: PubChem BioAssay (EPA / NIEHS)
“And” between values parts separate entries of the source, which are not always exact repeats. Identical values can stand only once. Records with an inconclusive call do not appear. Some structures have more than one record in an assay (separate samples or runs), and their calls can disagree. The source made the active and inactive calls. Rule for the calls, unless noted: active = hit-call score of the fitted dose curve at least 0.9, where 1 is the maximum; inactive = score below 0.9.

Key:
[1] = molecular target: Glucocorticoid receptor (Homo sapiens) (UniProt P04150); assay: ATG_GR_TRANS: Attagene TRANS-FACTORIAL HepG2 Assay for human Glucocorticoid Receptor (GR) (AID 2282978; active = hit-call score of the fitted dose curve at least 0.9, where 1 is the maximum;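 note: activators score as hits since higher reporter transcript over DMSO is fitted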); conditions: HepG2 Attagene TRANS GR reporter, mRNA transcription
Glucocorticoid receptor (Homo sapiens), sequence (P04150 whole entry, looked up): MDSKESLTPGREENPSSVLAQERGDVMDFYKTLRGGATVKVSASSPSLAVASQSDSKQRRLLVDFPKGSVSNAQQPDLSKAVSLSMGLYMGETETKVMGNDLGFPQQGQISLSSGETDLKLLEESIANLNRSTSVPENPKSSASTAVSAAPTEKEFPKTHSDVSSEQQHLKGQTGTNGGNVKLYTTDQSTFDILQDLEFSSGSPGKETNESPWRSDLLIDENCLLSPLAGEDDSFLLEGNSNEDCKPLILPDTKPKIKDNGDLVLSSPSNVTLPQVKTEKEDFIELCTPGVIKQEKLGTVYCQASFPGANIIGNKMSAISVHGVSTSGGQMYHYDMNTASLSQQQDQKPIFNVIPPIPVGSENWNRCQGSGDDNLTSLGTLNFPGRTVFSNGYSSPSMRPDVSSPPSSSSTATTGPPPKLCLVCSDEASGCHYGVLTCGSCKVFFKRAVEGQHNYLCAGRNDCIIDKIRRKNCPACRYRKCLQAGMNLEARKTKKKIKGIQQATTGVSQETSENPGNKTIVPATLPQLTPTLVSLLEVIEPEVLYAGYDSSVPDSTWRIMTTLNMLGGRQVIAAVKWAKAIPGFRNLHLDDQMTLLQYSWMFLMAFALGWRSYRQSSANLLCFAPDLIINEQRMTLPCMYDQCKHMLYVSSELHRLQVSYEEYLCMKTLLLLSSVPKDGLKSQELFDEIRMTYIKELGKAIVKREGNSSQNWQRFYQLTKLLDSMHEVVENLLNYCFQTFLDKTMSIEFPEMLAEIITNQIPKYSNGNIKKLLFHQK
In short: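 After 24 h incubation with test chemical, transfected HepG2 cells were lysed for RNA; reporter cDNA was amplified, FAM-labelled, HpaI-digested and sized on a capillary analyser. Signal gain relative to DMSO was scored.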

[2] = molecular target: Oxysterols receptor LXR-beta (Homo sapiens) (UniProt P55055); assay: ATG_LXRb_TRANS: Attagene TRANS-FACTORIAL HepG2 Assay for human Liver X Receptor beta (LXRb) (AID 2282981; active = hit-call score of the fitted dose curve at least 0.9, where 1 is the maximum); conditions: HepG2 Attagene TRANS GAL4-LXRb reporter, mRNA
Oxysterols receptor LXR-beta (Homo sapiens), sequence (P55055 whole entry, looked up, the tested form may be a part): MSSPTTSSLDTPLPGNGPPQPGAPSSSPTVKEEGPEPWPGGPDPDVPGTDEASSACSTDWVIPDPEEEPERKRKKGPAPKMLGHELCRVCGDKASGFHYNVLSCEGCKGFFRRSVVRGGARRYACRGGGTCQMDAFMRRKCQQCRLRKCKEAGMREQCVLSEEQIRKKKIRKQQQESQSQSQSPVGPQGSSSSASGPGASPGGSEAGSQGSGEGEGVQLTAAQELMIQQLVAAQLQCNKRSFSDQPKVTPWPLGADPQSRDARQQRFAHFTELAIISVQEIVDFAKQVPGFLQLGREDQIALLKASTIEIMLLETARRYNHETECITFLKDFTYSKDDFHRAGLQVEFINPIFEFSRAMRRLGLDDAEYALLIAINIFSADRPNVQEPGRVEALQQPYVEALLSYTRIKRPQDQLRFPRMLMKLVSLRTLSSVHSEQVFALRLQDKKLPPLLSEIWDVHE
In short: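 HepG2 cells transiently transfected with multiple reporter transcription units carrying chimeric NR-Gal4 proteins acting on GAL4-UAS reporters; compound exposure 24 h. Reporter mRNA quantified by RT-PCR, 6-FAM labelling, HpaI digestion and capillary electrophoresis; gain of signal versus DMSO.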

[3] = molecular target: Hepatocyte nuclear factor 4-alpha (Homo sapiens) (UniProt P41235); assay: ATG_HNF4a_TRANS: Attagene TRANS-FACTORIAL HepG2 Assay for human Hepatocyte Nuclear Factor 4 alpha (HNF4a) (AID 2282982; active = hit-call score of the fitted dose curve at least 0.9, where 1 is the maximum); conditions: HepG2 HNF4a transactivation reporter, mRNA readout
Hepatocyte nuclear factor 4-alpha (Homo sapiens), sequence (P41235 whole entry, looked up, the tested form may be a part): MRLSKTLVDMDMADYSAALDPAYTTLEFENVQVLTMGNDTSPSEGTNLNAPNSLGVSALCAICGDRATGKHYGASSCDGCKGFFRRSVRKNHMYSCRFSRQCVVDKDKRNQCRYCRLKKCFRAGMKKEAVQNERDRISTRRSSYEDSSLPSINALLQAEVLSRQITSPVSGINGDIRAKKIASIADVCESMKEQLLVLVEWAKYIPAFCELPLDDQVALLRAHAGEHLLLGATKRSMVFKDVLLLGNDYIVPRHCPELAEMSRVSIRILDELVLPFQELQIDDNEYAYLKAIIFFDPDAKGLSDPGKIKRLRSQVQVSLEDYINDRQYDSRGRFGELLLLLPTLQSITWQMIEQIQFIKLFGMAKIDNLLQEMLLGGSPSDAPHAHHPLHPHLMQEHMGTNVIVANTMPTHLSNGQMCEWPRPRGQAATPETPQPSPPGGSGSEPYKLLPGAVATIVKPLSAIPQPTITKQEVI
In short: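 HepG2 cells transiently transfected with multiplexed GAL4-UAS reporter units responsive to chimeric NR-GAL4 proteins; compound exposure 24 h. Reporter mRNA quantified by RT-PCR, 6-FAM labelling, HpaI digestion and capillary electrophoresis; gain of signal versus DMSO baseline.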

[4] = ATG_M_06_TRANS: Attagene TRANS-FACTORIAL HepG2 Assay for M06 Transcription Factor (Internal Marker) (AID 2282983; active = hit-call score of the fitted dose curve at least 0.9, where 1 is the maximum); conditions: HepG2 Attagene TRANS M06 internal marker reporter
In short: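 Measured by capillary electrophoresis of fluorescently labelled RT-PCR products, this endpoint reflects reporter mRNA in HepG2 cells harbouring exogenous NR-GAL4 reporter constructs after 24 h exposure, with DMSO as baseline.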

[5] = ATG_M_32_TRANS: Attagene TRANS-FACTORIAL HepG2 Assay for M32 Transcription Factor (Internal Marker) (AID 2282984; active = hit-call score of the fitted dose curve at least 0.9, where 1 is the maximum;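 note: transcript level of a background control reporter unit measured by RT-PCR and capillary electrophoresis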); conditions: HepG2 Attagene TRANS M32 internal marker reporter
In short: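 HepG2 cells transiently transfected with multiple GAL4-UAS reporter transcription units, dosed for 24 hours; reporter mRNA quantified by RT-PCR, 6-FAM primer extension, HpaI digestion and capillary electrophoresis. Gain-of-signal fitted versus DMSO baseline; internal background-control marker.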

[6] = molecular target: Nuclear receptor subfamily 4 group A member 2 (Homo sapiens) (UniProt P43354); assay: ATG_NURR1_TRANS: Attagene TRANS-FACTORIAL HepG2 Assay for human Nuclear Receptor Related Protein 1 (NURR1) (AID 2282985; active = hit-call score of the fitted dose curve at least 0.9, where 1 is the maximum); conditions: HepG2 Attagene TRANS reporter, mRNA readout
Nuclear receptor subfamily 4 group A member 2 (Homo sapiens), sequence (P43354 whole entry, looked up, the tested form may be a part): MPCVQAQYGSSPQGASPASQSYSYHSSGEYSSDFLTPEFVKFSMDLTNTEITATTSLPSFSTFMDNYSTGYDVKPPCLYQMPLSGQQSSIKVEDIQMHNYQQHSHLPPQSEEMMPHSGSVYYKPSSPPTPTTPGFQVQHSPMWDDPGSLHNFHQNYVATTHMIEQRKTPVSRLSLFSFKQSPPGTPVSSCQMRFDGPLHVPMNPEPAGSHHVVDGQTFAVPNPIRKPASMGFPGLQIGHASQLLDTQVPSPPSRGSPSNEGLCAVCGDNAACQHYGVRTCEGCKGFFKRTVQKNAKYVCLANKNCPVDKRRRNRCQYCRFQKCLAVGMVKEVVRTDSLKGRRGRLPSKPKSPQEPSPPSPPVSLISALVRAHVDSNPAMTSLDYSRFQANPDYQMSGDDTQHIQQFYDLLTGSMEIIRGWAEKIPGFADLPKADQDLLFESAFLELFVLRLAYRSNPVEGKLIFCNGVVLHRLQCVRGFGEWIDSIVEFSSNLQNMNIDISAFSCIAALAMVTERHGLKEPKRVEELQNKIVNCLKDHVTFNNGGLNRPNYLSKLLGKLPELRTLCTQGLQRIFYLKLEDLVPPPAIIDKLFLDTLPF
In short: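 HepG2 cells transiently transfected with GAL4-UAS reporter units and chimeric NR-Gal4 constructs; chemical exposure 24 h. Reporter mRNA quantified by RT-PCR, fluorescent labelling and capillary electrophoresis; gain of signal fitted relative to DMSO baseline.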

[7] = molecular target: Transcriptional activator Myb (Homo sapiens) (UniProt P10242); assay: ATG_Myb_CIS: Attagene CIS-FACTORIAL HepG2 Assay for human Myeloblastosis (Myb) Proto-Oncogene Transcription Factor (AID 2282986); conditions: HepG2 Attagene CIS-FACTORIAL Myb reporter transcription; actives raise or lower the signal
Transcriptional activator Myb (Homo sapiens), sequence (P10242 whole entry, looked up): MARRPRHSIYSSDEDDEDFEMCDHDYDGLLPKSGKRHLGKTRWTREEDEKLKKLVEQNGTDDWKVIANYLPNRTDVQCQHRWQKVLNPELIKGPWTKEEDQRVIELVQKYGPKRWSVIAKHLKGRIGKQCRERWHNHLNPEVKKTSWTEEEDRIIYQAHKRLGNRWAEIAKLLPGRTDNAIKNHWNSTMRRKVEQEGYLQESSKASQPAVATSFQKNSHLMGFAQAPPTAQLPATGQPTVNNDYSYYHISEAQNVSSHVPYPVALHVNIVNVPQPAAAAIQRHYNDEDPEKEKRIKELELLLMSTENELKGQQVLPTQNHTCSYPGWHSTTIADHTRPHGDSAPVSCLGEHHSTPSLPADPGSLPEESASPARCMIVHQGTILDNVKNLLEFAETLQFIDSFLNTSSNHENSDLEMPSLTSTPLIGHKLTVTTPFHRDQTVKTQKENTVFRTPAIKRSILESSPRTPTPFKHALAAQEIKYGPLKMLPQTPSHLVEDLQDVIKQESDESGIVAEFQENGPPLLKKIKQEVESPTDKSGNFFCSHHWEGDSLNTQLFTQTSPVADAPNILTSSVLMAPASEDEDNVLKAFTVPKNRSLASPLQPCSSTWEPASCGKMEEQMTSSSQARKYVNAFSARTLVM
In short: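 After 24 h of compound dosing, total RNA from transfected HepG2 cells is reverse-transcribed and the reporter sequences amplified, labeled and separated by capillary electrophoresis. Values come from bidirectional fitting against DMSO.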

[8] = molecular target: Nuclear respiratory factor 1 (Homo sapiens) (UniProt Q16656); assay: ATG_NRF1_CIS: Attagene CIS-FACTORIAL HepG2 Assay for human Nuclear Respiratory Factor 1 (NRF1) Orphan Gene (AID 2282987); conditions: HepG2 NRF1 cis-element reporter, Attagene multiplex; actives raise or lower the signal
Nuclear respiratory factor 1 (Homo sapiens), sequence (Q16656 whole entry, looked up): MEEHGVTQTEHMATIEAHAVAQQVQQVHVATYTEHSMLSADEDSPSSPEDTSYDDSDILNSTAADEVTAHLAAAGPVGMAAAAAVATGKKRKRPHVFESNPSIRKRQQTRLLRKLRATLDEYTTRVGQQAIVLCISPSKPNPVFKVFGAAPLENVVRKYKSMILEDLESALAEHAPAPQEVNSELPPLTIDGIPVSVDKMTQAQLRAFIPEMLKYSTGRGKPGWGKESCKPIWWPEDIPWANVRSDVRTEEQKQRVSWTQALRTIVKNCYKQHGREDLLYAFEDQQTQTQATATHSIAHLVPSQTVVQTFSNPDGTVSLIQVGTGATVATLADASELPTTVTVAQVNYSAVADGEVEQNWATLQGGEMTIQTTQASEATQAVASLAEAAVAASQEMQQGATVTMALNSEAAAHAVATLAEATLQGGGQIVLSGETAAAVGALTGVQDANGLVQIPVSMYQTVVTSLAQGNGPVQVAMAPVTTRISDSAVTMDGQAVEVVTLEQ
In short: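 Measured: fluorescent reporter-specific RT-PCR products from transfected HepG2 cells, separated by capillary electrophoresis. Exposure lasted 24 h. Analysis used bidirectional curve fitting with DMSO as negative control.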

[9] = ATG_NFI_CIS: Attagene CIS-FACTORIAL HepG2 Assay for human Nuclear Factor I (NFI) (AID 2282989); conditions: HepG2 cis-regulatory reporter, NFI response element transcription; actives raise or lower the signal
In short: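 HepG2 cells transiently transfected with cis-element-driven multiplexed reporter transcription units, dosed for 24 h. Reporter mRNA quantified by RT-PCR, fluorescent labelling, HpaI digestion and capillary electrophoresis; bidirectional fit versus DMSO baseline.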

[10] = molecular target: Myc proto-oncogene protein (Homo sapiens) (UniProt P01106); assay: ATG_Myc_CIS: Attagene CIS-FACTORIAL HepG2 Assay for human Myelocytomatosis (Myc) Proto-Oncogene Transcription Factor (AID 2282990); conditions: HepG2, Attagene cis-reporter transcription factor activity; actives raise or lower the signal
Myc proto-oncogene protein (Homo sapiens), sequence (P01106 whole entry, looked up): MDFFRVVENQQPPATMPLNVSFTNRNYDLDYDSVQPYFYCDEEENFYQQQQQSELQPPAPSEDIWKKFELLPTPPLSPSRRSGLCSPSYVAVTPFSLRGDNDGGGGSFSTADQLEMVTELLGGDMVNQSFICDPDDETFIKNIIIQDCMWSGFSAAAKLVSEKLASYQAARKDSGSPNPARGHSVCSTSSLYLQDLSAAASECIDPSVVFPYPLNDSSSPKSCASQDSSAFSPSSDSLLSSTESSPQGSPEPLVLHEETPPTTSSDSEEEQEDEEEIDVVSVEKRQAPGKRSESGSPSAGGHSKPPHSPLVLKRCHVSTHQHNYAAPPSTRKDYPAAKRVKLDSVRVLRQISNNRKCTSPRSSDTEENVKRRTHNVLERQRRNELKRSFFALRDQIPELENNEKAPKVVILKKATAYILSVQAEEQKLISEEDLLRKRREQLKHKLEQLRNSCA
In short: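 DMSO-normalised, bidirectionally fitted reporter mRNA signal. HepG2 cells transfected with cis reporter constructs, treated 24 h; transcripts detected by RT-PCR, 6-FAM primer extension and CE.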

[11] = ATG_NF_kB_CIS: Attagene CIS-FACTORIAL HepG2 Assay for human Nuclear Factor Kappa B (NF-kB) (AID 2282991); conditions: HepG2 Attagene cis-factorial NF-kB reporter mRNA; actives raise or lower the signal
In short: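 Fluorescence of labelled RT-PCR products separated by capillary electrophoresis gives reporter mRNA levels from transfected HepG2 cells exposed 24 h; values are fitted in both directions relative to DMSO.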

[12] = ATG_NRF2_ARE_CIS: Attagene CIS-FACTORIAL HepG2 Assay for human Nuclear Factor Erythroid 2 Related Factor 2 (NFR2) response to Antioxidant Response Elements (ARE) (AID 2282992); conditions: HepG2 Attagene ARE/NRF2 reporter, transcription factor activity; actives raise or lower the signal
In short: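 Cis-factorial assay: transfected HepG2 reporter library, 24 h dosing, mRNA readout via RT-PCR/CE; DMSO-referenced bidirectional analysis.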

[13] = ATG_Oct_MLP_CIS: Attagene CIS-FACTORIAL HepG2 Assay for human Octamer-Binding Transcription Factor (Oct) (AID 2282993); conditions: HepG2 Attagene cis-factorial Oct reporter, mRNA; actives raise or lower the signal
In short: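 HepG2 cells transiently transfected with cis-promoter-driven multiplexed reporter transcription units, dosed for 24 h. Reporter mRNA quantified by RT-PCR, fluorescent labelling, HpaI digestion and capillary electrophoresis; bidirectional fits versus DMSO baseline.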

[14] = molecular target: Cellular tumor antigen p53 (Homo sapiens) (UniProt P04637); assay: ATG_p53_CIS: Attagene CIS-FACTORIAL HepG2 Assay for human p53 Transcription Factor (AID 2282994); conditions: HepG2 p53 cis-element reporter, Attagene mRNA; actives raise or lower the signal
Cellular tumor antigen p53 (Homo sapiens), sequence (P04637 whole entry, looked up): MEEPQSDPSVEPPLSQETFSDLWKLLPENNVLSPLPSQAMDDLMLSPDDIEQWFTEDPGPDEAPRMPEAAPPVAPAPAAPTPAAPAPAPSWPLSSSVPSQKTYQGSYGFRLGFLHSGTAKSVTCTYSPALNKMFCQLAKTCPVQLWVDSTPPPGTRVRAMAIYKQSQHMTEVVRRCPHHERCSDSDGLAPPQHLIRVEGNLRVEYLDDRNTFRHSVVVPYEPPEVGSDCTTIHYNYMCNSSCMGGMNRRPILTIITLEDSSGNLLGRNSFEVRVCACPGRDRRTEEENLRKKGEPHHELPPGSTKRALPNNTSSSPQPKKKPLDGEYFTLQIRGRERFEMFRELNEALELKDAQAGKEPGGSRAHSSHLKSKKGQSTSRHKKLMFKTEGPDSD
In short: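 Using HepG2 hepatoma cells carrying cis-acting multiplexed reporters, mRNA induction is detected after a 24 h exposure. Gain- and loss-of-signal responses are fitted relative to DMSO-treated cells.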

[15] = BSK_3C_TissueFactor: BioMAP Diversity Plus: 3C Assay for Tissue Factor Biomarker Activity (AID 2282997); conditions: BioMAP 3C HUVEC, tissue factor biomarker readout; actives raise or lower the signal
In short: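 Values derive from bidirectional curve fitting against DMSO of Tissue Factor ELISA signals, taken 24 h after dosing primary human umbilical vein endothelial cells.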

[16] = BSK_3C_uPAR: BioMAP Diversity Plus: 3C Assay for Urokinase-type plasminogen activator receptor (uPAR) Biomarker Activity (AID 2282998); conditions: BioMAP 3C HUVEC, uPAR biomarker ELISA; actives raise or lower the signal
In short: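 Human umbilical vein endothelial primary cells were exposed to test chemical for 24 h. Cell-surface uPAR was then quantified by ELISA, and responses were fitted bidirectionally against DMSO as negative control and baseline.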

[17] = BSK_3C_VCAM1: BioMAP Diversity Plus: 3C Assay for Vascular cell adhesion molecule 1 (VCAM1) Biomarker Activity (AID 2282999); conditions: BioMAP 3C HUVEC, VCAM1 ELISA, cytokine-stimulated; actives raise or lower the signal
In short: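 Human umbilical vein endothelial cells were dosed with compound for 24 h, after which cell-surface VCAM-1 was quantified by ELISA. Bidirectional curve fitting used DMSO as negative control and activity baseline.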

[18] = molecular target: Estrogen-related receptor gamma (Homo sapiens) (UniProt P62508); assay: ATG_ERRg_TRANS: Attagene TRANS-FACTORIAL HepG2 Assay for human Estrogen-Related Receptor gamma (ERRg) (AID 2282977; active = hit-call score of the fitted dose curve at least 0.9, where 1 is the maximum;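 note: hits increase reporter signal over DMSO so potencies reflect activators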); conditions: HepG2 Attagene TRANS reporter, ERRg transactivation
Estrogen-related receptor gamma (Homo sapiens), sequence (P62508 whole entry, looked up, the tested form may be a part): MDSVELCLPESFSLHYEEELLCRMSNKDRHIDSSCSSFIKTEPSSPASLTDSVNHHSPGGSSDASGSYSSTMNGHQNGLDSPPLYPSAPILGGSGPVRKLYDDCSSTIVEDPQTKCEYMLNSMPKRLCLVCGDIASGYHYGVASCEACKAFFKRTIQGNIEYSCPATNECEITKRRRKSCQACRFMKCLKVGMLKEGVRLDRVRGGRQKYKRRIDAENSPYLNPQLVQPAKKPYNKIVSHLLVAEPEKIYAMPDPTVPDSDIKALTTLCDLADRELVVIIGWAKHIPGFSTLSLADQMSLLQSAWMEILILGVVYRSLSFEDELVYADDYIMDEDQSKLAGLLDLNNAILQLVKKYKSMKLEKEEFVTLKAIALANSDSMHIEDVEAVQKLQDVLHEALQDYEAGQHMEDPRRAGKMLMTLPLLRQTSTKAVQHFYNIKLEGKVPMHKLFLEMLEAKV
In short: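 HepG2 cells transiently transfected with multiplexed GAL4-UAS reporter units and chimeric NR-Gal4 constructs were exposed to test chemicals for 24 h. Reporter mRNA was measured by RT-PCR, 6-FAM primer extension, HpaI digestion and capillary electrophoresis; gain-of-signal versus DMSO.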

Measured: AC50

CNC(=S)S
inactive: [1] | [2] | [3] | [4] | [5] | [6] | [7] | [8] | [9] | [10] | [11] | [13] | [14] | [15] | [16]
active: [12] 26.7 µM and 17.6 µM | [13] 50 µM | [17] 12.2 µM

CCON=C(CC)C1=C(O)CC(c2c(C)cc(C)cc2C)CC1=O (stereo unspecified)
inactive: [2] | [4] | [5] | [7] | [8] | [9] | [10] | [11] | [12] | [13] | [14] | [15] | [16]

COc1nc(C)nc(NC(=O)NS(=O)(=O)c2ccccc2Cl)n1
inactive: [18] | [2] | [3] | [4] | [5] | [7] | [8] | [9] | [10] | [12] | [13] | [14] | [15] | [16] | [17]

N#Cc1cc(Br)c(O)c(Br)c1
active: [9] 10.8 µM | [12] 26.7 µM | [13] 40.1 µM | [16] 32.5 µM
inactive: [18] | [2] | [3] | [7] | [8] | [10] | [11] | [14] | [15]

O=C(O)COc1nc(Cl)c(Cl)cc1Cl
inactive: [3] | [4] | [6] | [7] | [8] | [9] | [10] | [11] | [13] | [14] | [15] | [16]
active: [12] 19.1 µM

Cc1c(F)c(F)c(COC(=O)C2C(/C=C(\Cl)C(F)(F)F)C2(C)C)c(F)c1F (stereo unspecified)
inactive: [1] | [2] | [3] | [5] | [6] | [7] | [8] | [9] | [10] | [11] | [12] | [13] | [14] | [15] | [16]

CCOC(=O)C(Cl)Cc1cc(-n2nc(C)n(C(F)F)c2=O)c(F)cc1Cl (stereo unspecified)
inactive: [1] | [2] | [4] | [5] | [7] | [8] | [9] | [10] | [11] | [12] | [13] | [14] | [15] | [16] | [17]

COP(N)(=O)SC (stereo unspecified)
inactive: [3] | [4] | [5] | [6] | [7] | [8] | [9] | [10] | [11] | [12] | [13] | [14] | [15] | [16]
